In the library only some 12% were active in any assay of this set; here they are far more common.
AmpC detergent: inhibitors of E. coli AmpC beta-lactamase with detergent. P00811. AmpC hydrolysis of nitrocefin, absorbance 480 nm, 0.01% Triton. Potency, µM (series often up to 114 µM), without a hit: at the highest dose activity change, negative = inhibition, hits mostly inhibitors. 370,000 tested, 0.041% active;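 also: 0% = no-compound wells and -100% = no-enzyme wells; nearly all actives have a fitted effect of over 25% in size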
Target sequence (P00811 whole entry, looked up): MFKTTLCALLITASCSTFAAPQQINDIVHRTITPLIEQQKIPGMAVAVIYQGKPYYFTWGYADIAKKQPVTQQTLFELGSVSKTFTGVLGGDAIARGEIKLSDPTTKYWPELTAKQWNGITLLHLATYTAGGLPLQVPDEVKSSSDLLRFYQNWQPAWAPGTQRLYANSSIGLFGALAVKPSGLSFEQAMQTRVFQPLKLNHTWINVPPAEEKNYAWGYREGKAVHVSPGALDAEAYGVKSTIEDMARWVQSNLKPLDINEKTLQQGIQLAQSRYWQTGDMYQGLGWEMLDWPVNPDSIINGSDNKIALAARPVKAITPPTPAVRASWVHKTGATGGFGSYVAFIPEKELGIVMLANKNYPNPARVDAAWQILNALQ
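20 mM phosphate pH 7.0 + 0.01% (detergent screen) or 0.0001% Triton X-100; 5.3 nM AmpC reagent; cpd preinc 15 min RT; nitrocefin (800 uM stock) to start; A480 q20 s × 4 min; Activity was normalised to no-enzyme and no-compound control wells.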
AmpC no deterg: AmpC beta-lactamase inhibition without detergent. P00811. AmpC nitrocefin hydrolysis, absorbance 480 nm, 0.0001% Triton. Potency, µM (highest dose often 57.1 µM), inactives show at the top dose activity change, negative = inhibition, usual class: inhibitors. 330,000 tested, 0.52% active;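 also: plate controls were no compound for no effect and no enzyme for full effect; nearly all actives have a fitted effect of over 20% in size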
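AmpC (5.3 nM in the dispensed reagent) in 20 mM phosphate pH 7.0 with 0.01% (detergent screen) or 0.0001% Triton X-100 was preincubated with compounds for 15 min at room temperature. Nitrocefin was then added from an 800 uM solution, and hydrolysis was followed at 480 nm.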
Pf growth 48h: P. falciparum growth inhibition at 48 hours (one generation); 310,000 tested, 5.9% active; P. falciparum luciferase growth in erythrocytes, 48 h; Potency, µM (titrated, usually from 28.7 µM), inactives show at the highest dose activity change, negative = inhibition, usual class: inhibitors; also: % is scaled to controls: 0 for no effect and ±100 for the full control effect
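Luminescence readout; reporter = integrated firefly luciferase in P. falciparum. RBC culture at 2% hematocrit, 0.1% parasitemia final, 37 C/5% CO2; decreased signal taken as growth inhibition.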
Sm TGR inh: blocks Schistosoma mansoni thioredoxin glutathione reductase. Q962Y6. purified TGR, DTNB reduction, TNB absorbance 405 nm. Potency, µM (top dose mostly 114 µM), inactives show at the top dose activity change, negative = inhibition, hits mostly inhibitors. 360,000 tested, 3% active; also: % is scaled to controls: 0 for no effect and ±100 for the full control effect; nearly all actives have a fitted effect of over 60% in size
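TGR 20 nM + NADPH 100 uM (dispensed conc.), cpd preinc 15 min RT; start with NADPH (500 uM addition) then DTNB (15 mM addition). Kinetic TNB absorbance, 405 nm filter. Four-parameter Hill fit across titration.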
SARS PLpro yeast: SARS-CoV PLP inhibition in yeast; Potency, µM (highest dose often 32.9 µM), without a hit: at the highest dose activity, positive = growth rescue, most hits filed as activators; S. cerevisiae expressing SARS-CoV PLpro, growth rescue; 330,000 tested, 0.19% active; AID 485353; calls by dose curve; also: 0% is about no effect; nearly all actives have a fitted effect of over 55% in size
Pf growth 96h: P. falciparum growth inhibition at 96 hours; P. falciparum luciferase reporter growth, 96 h; Potency, µM (doses to about 28.7 µM), inactives show at the highest dose activity change, negative = inhibition, usual class: inhibitors; 320,000 tested, 6.9% active; also: % is scaled to controls: 0 for no effect and ±100 for the full control effect
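96 h incubation, 37 C, 5% CO2, of luciferase-reporter P. falciparum-infected RBCs (2% hematocrit, 0.05% parasitemia final) with test compounds; endpoint luminescence.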
An asterisk follows results filed as active; ? = inconclusive; . = no result given; [ ] = remark or other dose. Unless noted, calls follow the shape of the dose curve; as a rule, active = well fitted curve in the direction sought with a large enough effect; inconclusive = small, poorly fitted or top-dose-only effect, or another doubt; inactive = no such curve, though single readings can be large; an effect the other way counts as inactive or inconclusive. Potency is read from the fitted curve at half-maximal effect.

SMILES | AmpC detergent | AmpC no deterg | Pf growth 48h | Sm TGR inh | SARS PLpro yeast | Pf growth 96h
COc1cccc(OC)c1C(=O)Nc1c(C)n(C)n(-c2ccccc2)c1=O | -10% | 96% | 5% | -4% | 0% | 10µM*
COc1cccc(/C=N/NC(=O)c2ccc(-n3cnnn3)cc2)c1 | -19% | -19% | -10% | -3% | 0% | -2%
Cc1nc(N2CCOCC2)c2c(C(=O)Nc3cccc(C(F)(F)F)c3)c(C)oc2n1 | 17% | . | . | 6% | . | .
C=CCn1c(=N)n(CC(=O)c2ccc(Br)s2)c2ccccc21 | -8% | 1% | 12µM* | -16% | -7% | 13µM*
C=CCNC(=O)C1CCN(c2c([N+](=O)[O-])cc(C(F)(F)F)cc2[N+](=O)[O-])CC1 | 2% | -20% | 5.2µM* | 3% | -1% | 9.3µM*
COc1ccc2c(CNCc3cccs3)c(C(=O)O)n(Cc3ccc(C)cc3)c2c1 | -9% | . | . | -1% | . | .
CSC1=NCCN1C(=O)C12CC3CC(CC(C3)C1)C2 | -13% | -2% | 9.3µM* | -7% | 1% | ?
COc1cccc(C(=O)C2CCCN(C(=O)c3cccc(C#CC(C)(C)O)c3)C2)c1 (centres undefined) | -6% | 82% | ? | . | 0% | 12µM*
O=C(CNC(=O)c1ccccc1)NCCCSc1ccccc1 | . | -15% | . | . | -8% | .
CC(Oc1ccccc1)C(=O)OCc1cc(=O)n2nc(C(C)C)sc2n1 (centres undefined) | -10% | . | . | 0% | . | .
CN(C)S(=O)(=O)N1CCc2ccc(NC(=O)c3ccc(C(F)(F)F)cc3)cc2C1 | ? | 14% | 27% | -1% | 0% | 13µM*
CCOc1ccc(C(C)NC(=O)Cc2ccccc2)cc1OCC (centres undefined) | 4% | -11% | 2.3µM* | 8% | 10% | 2.1µM*
CCN(CC)CCNC(=O)C1CCN(S(=O)(=O)c2c(C)noc2/C=C/c2ccccc2F)CC1 | ? | 94% | ? | 0% | -4% | ?
N#C/C(C(=O)NCc1ccccc1)=C1/SC(Cc2ccc(Cl)cc2)C(=O)N1c1ccccc1 (centres undefined) | -5% | -45% | ? | -1% | 11% | ?
CCCc1ccc(-c2cc(C(=O)N3CCN(c4ccccn4)CC3)c3ccccc3n2)cc1 | 3% | -5% | 6% | -22% | -1% | 5.2µM*
O=C(NCc1ccco1)C1CC(c2ccccc2O)=NO1 (centres undefined) | 1% | -15% | -1% | -13% | -1% | ?
Cc1ccc(-c2nc3ccc(C(=O)O)cc3nc2-c2ccc(C)cc2)cc1 | -10% | -30% | -5% | 8% | 1% | 169%
COc1cccc(C(=O)Nc2cccc(C(=O)NC3=NN(c4c(Cl)cc(Cl)cc4Cl)C(=O)C3)c2)c1 | -13% | 18µM* | ? | -2% | -1% | -9%
CN1CCN([C@@H](c2ccccc2)c2ccc(Cl)cc2)CC1 | . | . | -23%[12.8 µM] | . | . | -11%[12.8 µM]
Cc1ccc(-c2cc(C(=O)N3CCN(c4ncccn4)CC3)c3cc(Br)ccc3n2)o1 | -14% | 68% | ? | 7.1µM* | 0% | 223%
CCn1c(CNC(=O)c2cc(OC)c(OC)c(OC)c2)cc2ccccc21 | -12% | 42% | 9.3µM* | -14% | -5% | ?
CC(C)NC(=O)/C(=C/c1ccco1)c1ccccc1 | -9% | -13% | 31% | ? | -12% | ?
Nc1ccc(-c2nc3c(Cl)cc(N)cc3[nH]2)cc1 | 0% | -23% | ? | 6% | 1% | 9.3µM*
COc1ccc(OC)c(-c2csc(NC(=O)c3ccc(OCC4CCCO4)cc3)n2)c1 (centres undefined) | -10% | 41% | ? | -7% | -24% | 12µM*
COc1ccc(S(=O)(=O)N2CCC(C(=O)NC3CC3)CC2)cc1C | -4% | 11% | ? | 1% | 3% | 3.3µM*
SMILES | AmpC detergent | AmpC no deterg | Pf growth 48h | Sm TGR inh | SARS PLpro yeast | Pf growth 96h
COc1ccc(/C=N/N=C2\SCC(=O)N2c2c(C)n(C)n(-c3ccccc3)c2=O)cc1OC | ? | -22% | 13µM* | -6% | 4% | ?
C=CCn1c(C)cc(C(=O)COc2ccc(N(C)S(=O)(=O)c3ccc(NC(C)=O)cc3)cc2)c1C | . | 4% | . | . | -1% | .
CN1CCN(c2ccccc2NC(=O)c2ccc(-c3ccccc3[N+](=O)[O-])o2)CC1 | -6% | 75% | 5.2µM* | 3% | 1% | 29%
CCCc1c(C(=O)Nc2cc(C)on2)cnn1-c1ccccc1 | -3% | -18% | ? | 0% | -1% | 9.3µM*
CS(=O)(=O)Nc1ccc(C(=O)NCCc2ccccc2)cc1 | 2% | -19% | 194% | 4% | 2% | .
Cc1cccc(C)c1OCC(=O)NCc1nnc(SCC(=O)NC2CCCCC2)n1C | 0% | 41% | 12µM* | 14% | -3% | 27%
CCc1ccc(NC(=O)CCCN2C(=S)NC(C)(C)CC2C)cc1 (centres undefined) | -7% | 10% | ? | 6% | 6% | 1.9µM*
O=C(Nc1ccc(F)cc1)Nc1sccc1-c1nc2ccccc2s1 | 0% | ? | 8.3µM* | -30% | 1% | ?
CCCCNC(=O)c1nc2ncc(Br)cn2n1 | -12% | 13% | 28% | 0% | 0% | 45%
COc1cc(C(CCN2CCCC2)c2c(OC)cc(OC)c3c(C)cc(=O)oc23)cc(OC)c1OC (centres undefined) | 2% | 132% | 7.4µM* | 2% | 0% | 9.3µM*
CCCCCCn1c(CN2CCN(Cc3ccccc3)CC2)nc2c1c(=O)n(C)c(=O)n2C | 2% | 224% | ? | ? | 6% | -14%
COc1ccccc1NC(=O)Cn1c(=O)n(CC(=O)NCc2ccccc2Cl)c(=O)c2sccc21 | 16% | . | . | -2% | . | .
CCC1=NN(C(=O)COc2ccccc2)C(O)(c2ccncc2)C1 (centres undefined) | 8% | 21% | 1% | 7% | -1% | -4%
O=C(OCc1cn(Cc2ccccc2)nn1)c1ccccc1 | -8% | -19% | 70% | 10% | 1% | 112%
